The structures appear in SMILES notation. Results filed as inconclusive are left out. Values without a mark were called inactive. Activity calls are given as the source filed them. Calls follow the shape of the dose curve; as a rule, active = well fitted activation curve with a large enough effect in the signal ratio in the repeat runs (not every such curve was filed as active); inconclusive = weak or mixed curves; inactive = flat fitted curve, though single readings scatter; the % refers to the signal ratio.
% is scaled to controls: 0 for no effect and ±100 for the full control effect; potency is read from the fitted curve at half-maximal effect.

A short description of this assay: qHTS assay to identify small molecule agonists of the TGF-beta/Smad signaling pathway (AID 1346859). The settings on record: SBE-bla HEK293T, TGF-beta/Smad beta-lactamase reporter, 5 h; series mostly up to 76.8 µM; activation: at the top concentration. An excerpt:
U.S. Tox21 Program National Center for Advancing Translational Sciences [NCATS] NIH Chemical Genomics Center [NCGC] U.S. Environmental Protection Agency [EPA] National Institutes of Environmental Health Sciences [NIEHS] National Toxicology Program [NTP] U.S. Food and Drug Administration [FDA] Tox21 Assay Overview: Transforming growth factor beta (TGF-beta) superfamily consists of a large number of structurally related dimeric proteins that act as hormones or local mediators in regulating a wide range of biological functions. This superfamily includes TGF-betas themselves, the bone morphogenetic proteins (BMPs) and the activins. These ligands induce oligomerization of serine/threonine receptor kinases and phosphorylate the cytoplasmic signaling molecules of Smad protein family. CellSensor SBE-bla HEK 293T cell line (Life Technologies, Carlsbad, CA), responsive to TGF-beta was used to screen Tox21 10K compound library for identification of agonists/antagonists of the Smad signaling pathway. This cell line contains a beta-lactamase reporter gene under control of the Smad binding element (SBE) stably integrated into HEK 293T cells.
Tox21 Assay Protocol Summary: SBE-bla HEK 293T cells were dispensed at 4,000/well in 6 uL of assay medium into black wall/clear-bottom 1536-well plates using a Multidrop Combi (ThermoFisher Scientific, Waltham, MA) dispenser. After the assay plates were incubated at 37 C and 5% CO2 for an overnight, 23 nL of compounds dissolved in DMSO, positive controls or DMSO only was transferred to the assay plate by a Pintool station (Kalypsys, San Diego, CA). The assay plates were incubated at 37 C and 5% CO2 for 5 hr. One uL of LiveBLAzer B/G FRET substrate (Life Technologies) was added using a Flying Reagent Dispenser (Aurora Discovery, San Diego, CA) and the plates were incubated at room temperature for 2 hr. Fluorescence intensity (405 nm excitation, 460 nm and 530 nm emissions) was measured using an Envision plate reader (PerkinElmer, Shelton, CT).
(Quantitative high-throughput screening tests each substance at several concentrations.)
For the molecule `O=C=Nc1ccc(Cl)c(Cl)c1`, the “activation” value is -0.181%. For `CCOc1ccc(Cc2nccc3cc(OCC)c(OCC)cc23)cc1OCC`, the “activation” value was 0% [at 35.3 µM]. Consider `COC(=O)c1nc(Cl)c(Cl)nc1N`, for which the Potency was 23.9 µM (active). With `O=C(/C=C/c1ccccc1)OCCc1ccccc1`, the “activation” value is -0.153%.

As for `CC(=O)Nc1ccc(C)cc1C`, the “activation” value is -0.445%. Turning to `C[C@@H]1CN(CCCn2c3ccccc3c3ccccc32)C[C@H](C)N1`, the “activation” value is -4.53% [at 35.3 µM]. `CC(C)C[C@H](NC(=O)[C@H](CCc1ccccc1)NC(=O)CN1CCOCC1)C(=O)N[C@@H](Cc1ccccc1)C(=O)N[C@@H](CC(C)C)C(=O)[C@@]1(C)CO1`: the “activation” value is 7% [at 35.3 µM]. Still for that read-out and setting: the figure for `CC(C)Nc1cccnc1N1CCN(C(=O)c2cc3cc(NS(C)(=O)=O)ccc3[nH]2)CC1` is -2.98% [at 35.3 µM]; for `CCC(OCCCOC)OC(C)=O` (stereo not given) it is 0.904%; for `C[C@@H](O[C@H]1OCCN(Cc2n[nH]c(=O)[nH]2)[C@H]1c1ccc(F)cc1)c1cc(C(F)(F)F)cc(C(F)(F)F)c1` it is -7.85% [at 35.3 µM].

With `CC(=O)OCCN(CCOC(C)=O)c1ccc(N=Nc2ccc([N+](=O)[O-])cc2C#N)cc1`, the “activation” value was -0.854%. Same read-out and setting: the figure for `CCOC(C)=O` is -2.04%; for `CCCCCCCCOc1ccc(C(=O)O)cc1` it is 2.17%; for `CCOC(=O)OC(C)OC(=O)[C@@H]1N2C(=O)[C@@H](NC(=O)[C@H](N)c3ccccc3)[C@H]2SC1(C)C` (stereo not given in full) it is 5.67% [at 35.3 µM]. Same read-out and setting: under `Cc1cc(C)cc(N)c1` stands 1.07%; under `O=C1C(=O)c2ccccc2C(O)=C1C1CCC(c2ccc(Cl)cc2)CC1` (stereo not given), -3.28% [at 35.3 µM]. On to `O=C1Cc2cc(Cl)ccc2N1`, for which the “activation” value was 0.484% [at 35.3 µM]. On the same count and under the same terms, under `c1ccc2sc(SN(C3CCCCC3)C3CCCCC3)nc2c1` stands -0.199%; under `COc1ccccc1Oc1c(NS(=O)(=O)c2ccc(C(C)(C)C)cc2)nc(-c2ncccn2)nc1OCCO`, -2.17% [at 35.3 µM]; under `O=C(OCC(O)CO)c1ccccc1Nc1ccnc2cc(Cl)ccc12` (stereo not given), -7.19% [at 35.3 µM]. With `CC(=O)N/N=C/c1ccc([N+](=O)[O-])o1`, the “activation” value was -0.279% [at 35.3 µM]. The same measure, in the same setting: the figure for `CS(=O)(=O)c1ccc(-c2cn3ccccc3n2)cc1` is -0.374% [at 35.3 µM].

On to `Brc1cc(Br)c(Oc2cc(Br)c(Br)cc2Br)cc1Br`, for which the “activation” value was -0.972% [at 35.3 µM]. With `Cc1c(C)c2c(c(C)c1OC(=O)CCC(=O)OCCO)CC[C@@](C)(CCC[C@H](C)CCC[C@H](C)CCCC(C)C)O2`, the “activation” value is -0.823% [at 35.3 µM]. Regarding `C[C@@]12CCC[C@H]1[C@@H]1CC[C@H]3C[C@@H](O)CC[C@]3(C)[C@H]1CC2`, the “activation” value was -3.61% [at 35.3 µM]. For the molecule `C1COC1`, the “activation” value was -0.542%. Still for that read-out and setting: the figure for `O=C(CCc1ccc(O)cc1)c1c(O)cc(O)cc1O` is 0.317%.

Consider `NCCNCCO`, for which the “activation” value was 0.0718%. The same measure, in the same setting: under `CCOC(=O)c1ccccc1C(=C1C=C(Br)C(=O)C(Br)=C1)c1cc(Br)c(O)c(Br)c1` stands 0.759% [at 35.3 µM]. `CCCCC(CC)CN` (stereo not given): the “activation” value was -8.17%. Same read-out and setting: the figure for `Oc1cccc(Nc2ccccc2)c1` is 0.569%; for `CC/C=C1/OC(=O)c2ccccc21` it is -0.197%. Regarding `CC(C)c1nc(CN(C)C(=O)N[C@H](C(=O)N[C@@H](Cc2ccccc2)C[C@H](O)[C@H](Cc2ccccc2)NC(=O)OCc2cncs2)C(C)C)cs1`, the “activation” value is -10.5% [at 35.3 µM]. As for `CCOC(=O)[C@H](CCc1ccccc1)N[C@@H](C)C(=O)N(CC(=O)O)C1Cc2ccccc2C1`, the “activation” value is -5.4% [at 35.3 µM]. With `Clc1cc(Cl)nc(Cl)n1`, the “activation” value is 2.9%. For `CN(C)CCN1C(=O)c2ccccc2N(C)c2ccccc21`, the “activation” value was 6.87% [at 35.3 µM].

For `Cc1ccccc1S`, the “activation” value was 0.229% [at 35.3 µM]. On to `Nc1nnc(-c2ccc([N+](=O)[O-])o2)o1`, for which the “activation” value is 0.0169%. The same measure, in the same setting: the figure for `O=C(O)CCC(=O)C(=O)O` is 3.59%. Still for that read-out and setting: the figure for `O=c1[nH]c2ccc(Cl)cc2o1` is -1.54%.

These data come from PubChem BioAssay (Tox21).
